Source: PubChem (several laboratories)
In the library only some 1.3% were active in any assay of this set; here they are far more common.
PrPC TRFRET: inhibitors of human cell surface prion protein PrPC | TR-FRET read-out | P04156 | actives 0.43% (n = 370,000) | inhibition, % at 13.8 µM; in the data active means inhibition above about 24%; further: 0% = median of the test wells and 100% = reference compound wells
CCHFV vOTU inh: blocks the CCHF virus ovarian tumor domain protease; actives 0.55% (n = 370,000); CCHFV vOTU protease, Pep-AMC fluorescence; inhibition, % at 11.5 µM; in the data active means inhibition above about 30%; further: 0% = vehicle wells with enzyme and 100% = no enzyme wells
PrP UTR inh: suppresses PrP 5' UTR mRNA reporter expression. cell-based PrP 5' UTR mRNA reporter, plate reader. inhibition, % (test concentration not listed). actives 0.35% (n = 340,000). AID 488862; in the data active means inhibition above about 52%; further: 0 = median of the neutral control wells
3CLpro inhibitor: SARS-CoV 3CLpro protease inhibition; recombinant SARS-CoV 3CLpro, quenched FRET peptide cleavage; inhibition, % at 6 µM; actives 0.14% (n = 290,000); in the data active means inhibition above about 12%
PrPC confirm: confirmation of inhibitors of cell surface human prion protein; shares compounds with PrPC TRFRET; cell surface PrPC level, TR-FRET; inhibition, % at 13.8 µM; actives 65% (n = 1,500); AID 743200; in the data active means inhibition above about 25%
LD9 tox: LD9 cell cytotoxicity, PrPc inhibitor counter-screen. actives 29% (n = 1,500). inhibition, % at 13.8 µM. AID 743201. LD9 cells cytotoxicity, luminescence viability. shares compounds with PrPC TRFRET; in the data active means inhibition above about 9.5%
An asterisk follows results filed as active.

How did CCOC(=O)c1c(NC(=O)COc2ccccc2C#N)sc2c1CC(C)(C)NC2(C)C do in these assays?
PrPC TRFRET: 117*; CCHFV vOTU inh: 0; PrP UTR inh: -4; 3CLpro inhibitor: -3; PrPC confirm: 104*; LD9 tox: 31*

What do the screens show for `O=C(c1ccc(CSc2nc3ccncc3[nH]2)cc1)N1CCN(c2cccc(Cl)c2)CC1`?
PrPC TRFRET: 31*; CCHFV vOTU inh: 26; PrP UTR inh: -5; 3CLpro inhibitor: 1; PrPC confirm: 40*; LD9 tox: 9.4*

What do the screens show for `Cc1cccc(C)c1NC(=O)c1cc(-c2ccccn2)nc2ccccc12`?
PrPC TRFRET: -12; CCHFV vOTU inh: -7; PrP UTR inh: -6; 3CLpro inhibitor: 4

How did CCN(CC)C(=O)[C@H]1C[C@H](CC(=O)NC/C=C(\C)CCC=C(C)C)C(=O)N2CCc3c([nH]c4cc(-c5ccco5)ccc34)[C@]12C do in these assays?
PrPC TRFRET: 6; CCHFV vOTU inh: 16; PrP UTR inh: -7

Results for O=C(NCc1ccco1)c1cccc(NC(=O)c2ccco2)c1 ?
PrPC TRFRET: 20; CCHFV vOTU inh: -14; PrP UTR inh: -22; 3CLpro inhibitor: -1

Results for CCCCC(=O)N(c1ccc(OCC)cc1)C1C=CS(=O)(=O)C1 (stereo unspecified) ?
PrPC TRFRET: -2; CCHFV vOTU inh: -16; PrP UTR inh: -15; 3CLpro inhibitor: -3

How did OCCn1ccc(-c2ccccc2OCc2ccc(F)cc2)n1 do in these assays?
PrPC TRFRET: -2; CCHFV vOTU inh: 7; PrP UTR inh: 6; 3CLpro inhibitor: 0

What do the screens show for `COc1cccc2sc3cc(NCc4ccc(C)o4)ccc3c(=O)c12`?
PrPC TRFRET: 37*; CCHFV vOTU inh: -31; PrP UTR inh: -39; PrPC confirm: 83*; LD9 tox: 3

How did Cc1ccccc1CN1C(=O)c2ccccc2C1c1nnnn1-c1ccc2c(c1)OCCO2 (stereo unspecified) do in these assays?
PrPC TRFRET: 14; CCHFV vOTU inh: -2

How did COc1ccc(Cl)cc1N/C(N)=N/c1nc(C)cc(=O)[nH]1 do in these assays?
PrPC TRFRET: 32*; CCHFV vOTU inh: 9; PrP UTR inh: -36; 3CLpro inhibitor: -4; PrPC confirm: 4; LD9 tox: -1

How did Cc1cnc(C(=O)Nc2c(-c3ccccc3)[nH][nH]c2=O)cn1 do in these assays?
PrPC TRFRET: 2; CCHFV vOTU inh: 21

How did CCOC(=O)c1c(NC(=O)c2c(N)n(CCCOC)c3nc4ccccc4nc23)sc2c1CCCC2 do in these assays?
PrPC TRFRET: 4; CCHFV vOTU inh: -2; PrP UTR inh: -7; 3CLpro inhibitor: -3

Results for O=c1c2ccccc2oc2ccc(C#CC3(O)CCCCC3)cc12 ?
PrPC TRFRET: 3; CCHFV vOTU inh: -8; PrP UTR inh: 37

How did COc1ccc2c(c1OC)c(=O)n1c3ccc(OC(C)C(=O)NCCN4CCOCC4)cc3c3ccnc2c31 (stereo unspecified) do in these assays?
PrPC TRFRET: -20; CCHFV vOTU inh: -70; PrP UTR inh: -30; 3CLpro inhibitor: -7

How did O=[As](O)(O)c1ccc(N=Nc2ccc(O)cc2)cc1 do in these assays?
PrPC TRFRET: -18; CCHFV vOTU inh: 25; PrP UTR inh: -23; 3CLpro inhibitor: 0

How did CC1CCCC(C)N1C(=O)COC(=O)CNC(=O)c1sc2ccccc2c1Cl (stereo unspecified) do in these assays?
PrPC TRFRET: 12; CCHFV vOTU inh: 10; PrP UTR inh: -33

Results for COc1ccccc1NS(=O)(=O)c1cccc(NC(=O)Nc2ccc(Cl)cc2)c1 ?
PrPC TRFRET: 45*; CCHFV vOTU inh: 13; PrP UTR inh: -12; 3CLpro inhibitor: 4; PrPC confirm: 19; LD9 tox: 0

What do the screens show for `C=C(C)C(=O)Nc1cccc(C2=NOC3(C2)C[C@@H](C(N)=O)N(C(=O)[C@H]2CCC(=O)N2)C3)c1` (stereo partly specified)?
PrPC TRFRET: 50*; CCHFV vOTU inh: 9; PrP UTR inh: -11; PrPC confirm: 38*; LD9 tox: -2

How did CCC(=O)OC1(c2ccccc2)CCN(C)CC1C (stereo unspecified) do in these assays?
PrPC TRFRET: 0; CCHFV vOTU inh: -19; PrP UTR inh: -14; 3CLpro inhibitor: 2

What do the screens show for `CC12CCC3C(CCC4CC(=O)OCC43C)C1CCC2O` (stereo unspecified)?
PrPC TRFRET: -1; CCHFV vOTU inh: -19; PrP UTR inh: -12

How did C=C1CC2(CC(c3ccccc3)OC(c3ccccc3)C2)OC1=O (stereo unspecified) do in these assays?
PrPC TRFRET: 49*; CCHFV vOTU inh: 23; PrP UTR inh: -23; PrPC confirm: 9; LD9 tox: 70*

Results for Cc1cc2cc(CNC(=S)NCc3ccccc3)ccc2n1C ?
PrPC TRFRET: 31*; CCHFV vOTU inh: -3; PrP UTR inh: -26; 3CLpro inhibitor: 1; PrPC confirm: 29*; LD9 tox: -7

What do the screens show for `O=C(Nc1ccc(Cl)cc1)c1cccc(N2C(=O)C3C4CCC(C4)C3C2=O)c1` (stereo unspecified)?
PrPC TRFRET: 7; CCHFV vOTU inh: -2; PrP UTR inh: 16; 3CLpro inhibitor: 0

Results for O=C1NC(Cc2ccccc2)C(=O)Nc2ccc(Br)cc21 (stereo unspecified) ?
PrPC TRFRET: 25*; CCHFV vOTU inh: -13; PrP UTR inh: -54; 3CLpro inhibitor: 0; PrPC confirm: 18; LD9 tox: -4

What do the screens show for `Cc1ccc(Nc2c(-c3ccccn3)nc3cccc(C)n23)cc1`?
PrPC TRFRET: 30*; CCHFV vOTU inh: 14; PrP UTR inh: 26; 3CLpro inhibitor: 2; PrPC confirm: 18; LD9 tox: 40*

What do the screens show for `O=C(NCC1=C(c2ccc3ccccc3c2)C[C@@H]2CC[C@H]1N2Cc1ccco1)c1nccs1`?
PrPC TRFRET: 5; CCHFV vOTU inh: 9

What do the screens show for `Cc1ccc(C(=O)N2CC3(C)CN(C(=O)c4ccc(C)cc4)CC(C)(C2)C3=O)cc1`?
PrPC TRFRET: 2; CCHFV vOTU inh: 3; PrP UTR inh: -28; 3CLpro inhibitor: 6

How did CCCc1nc(SCC(=O)NNC(=O)C2CCCCC2)c2ccccc2n1 do in these assays?
PrPC TRFRET: 41*; CCHFV vOTU inh: -11; PrP UTR inh: -23; 3CLpro inhibitor: 2; PrPC confirm: 110*; LD9 tox: -3

How did NC(Cc1ccc(Cl)cc1)c1csc(NC(=O)NCC2CCCCC2)n1 (stereo unspecified) do in these assays?
PrPC TRFRET: 61*; CCHFV vOTU inh: 3; PrPC confirm: 42*; LD9 tox: -2

Results for CCc1cc2cccc(C)c2nc1SCC(=O)N1CCN(C(=O)c2ccco2)CC1 ?
PrPC TRFRET: 25*; CCHFV vOTU inh: 1; PrP UTR inh: -5; 3CLpro inhibitor: 4; PrPC confirm: 59*; LD9 tox: 3

Results for Cc1csc(NC(=O)c2cc3c(C)nn(Cc4ccccc4Cl)c3s2)n1 ?
PrPC TRFRET: 33*; CCHFV vOTU inh: 0; PrP UTR inh: -7; 3CLpro inhibitor: 6; PrPC confirm: 24; LD9 tox: -1
